A selection: hits, their analogues and other compounds. The true share with any hit is near 8.1%.
Sfp inh – inhibitors of Bacillus subtilis Sfp phosphopantetheinyl transferase. Q9F4F7. Biochemical Sfp PPTase activity, qHTS. Potency, µM, inactives show largest response in the series, negative = inhibition, hits mostly inhibitors. 3.5% of 310,000 active. AID 1490;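 note: the enzyme is Sfp with the accession as filed and its product quenches rhodamine fluorescence; 0% = enzyme reaction without inhibitor and -100% = no enzyme wells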
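After 15 min at room temperature with compound, 15 nM Sfp received 5 uM rhodamine-CoA plus 12.5 uM BHQ-2-ybbR (50 mM Hepes pH 7.6, 10 mM MgCl2). Rate came from the fluorescence difference over 30 min, ex 525/em 598 nm.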
ClpP mod – qHTS Assay for Activators of ClpP | ATP-dependent Clp protease proteolytic subunit (Bacillus subtilis (strain 168)), P80244 | purified B. subtilis ClpP, FRET peptide cleavage, 20 min | Potency, µM (series often up to 57.5 µM), inactives show at the top dose activity change, negative = active | 1.9% of 340,000 active; active = well fitted falling curve with a large enough effect; inconclusive = small, poorly fitted or top-dose-only effect; inactive = no such curve, though single readings can be large or run the other way; note: the source files actives as falling curves though it sought activators and does not explain the sign; nearly all actives have a fitted effect of over 65% in size
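Buffer: 100 mM Tris/HCl pH8, 100 mM KCl, 0.05% low protease BSA, 2.5% glycerol, 0.01% Tween-20. ClpP 10 microg/mL final; 20 min RT; delta FRET normalized to ADEP and DMSO controls.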
RORgamma inh – inhibitors of mouse ROR gamma transcriptional activity | AID 2551 | Potency, µM (series often up to 53.6 µM), without a hit: at the highest dose activity change, negative = inhibition, most hits filed as inhibitors | 5.4% of 310,000 active | P51450 | Drosophila S2 Gal4-RORgamma UAS-luciferase reporter, 20 h; note: % is set by controls: 0 for no effect and ±100 for the full control effect; nearly all actives have a fitted effect of over 60% in size
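Compounds are pin-transferred onto Drosophila Schneider cells expressing a copper-inducible Gal4–ROR gamma transactivation domain fusion. After 1 hr, copper sulfate is added to 700 uM final; luciferase is read 20 hr later.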
VP16 counter – inhibits Gal4-VP16 luciferase reporter, ROR gamma counter-screen; AID 2546; Potency, µM (top dose mostly 53.6 µM), for inactives: top-dose activity, negative = inhibition, hits mostly inhibitors; 3.5% of 310,000 active; Drosophila S2 Gal4-VP16 UAS-luciferase, luminescence, 20 h;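 note: Gal4-VP16 expression switched on by copper sulfate through the metallothionein promoter; % is set by controls: 0 for no effect and ±100 for the full control effect; nearly all actives have a fitted effect of over 50% in size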
PINK1 modulator – changes PINK1 expression; PINK1 immunofluorescence, high-content cytometry, 24 h; Potency, µM (titrated, usually from 76.6 µM), for inactives: at the top dose activation (PINK1 increase), hits mostly activators; 0.2% of 410,000 active; AID 624263; active = well fitted activation curve with a large enough effect; inconclusive = small, poorly fitted or top-dose-only effect; cell line not stated here; note: % of control where 0% means no effect; nearly all actives have a fitted effect of over 65% in size
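Readout is PINK1 immunofluorescence, quantified alongside mitochondrial, cell and nuclear markers by laser-scanning microplate cytometry. Cells from a stable line were exposed to compound titrations (5 concentrations) for 24 hours, with CCCP controls.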
Epigenetic reg – regulators of epigenetic silencing causing reporter derepression in mouse cells | 0.2% of 280,000 active | Potency, µM (top dose mostly 53.9 µM), inactives show at the highest dose GFP activation, usual class: activators | AID 1865 | murine LDR cells, GFP reporter derepression, 30 h; note: % of control where 0% means no effect; nearly all actives have a fitted effect of over 60% in size
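Readout is the number of GFP-expressing murine LDR cells, counted by cytometry following washing. Cells were treated with compound for 30 h at 37 C; the stably integrated CMV-GFP locus is normally silent.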
An asterisk follows results filed as active; ? = inconclusive; / = no result shown; [ ] = dose if it differs, or a comment. Unless noted, calls come from the whole dose curve; as a rule, active = well fitted curve in the direction sought with a large enough effect; inconclusive = small, poorly fitted or top-dose-only effect, or another doubt; inactive = no such curve, though single readings can be large; an effect the other way counts as inactive or inconclusive. Potency is the fitted concentration of half-maximal effect.

SMILES	Sfp inh	ClpP mod	RORgamma inh	VP16 counter	PINK1 modulator	Epigenetic reg
COc1ccc2[nH]c(=O)c(C(c3nnnn3C3CCCC3)N3CCN(Cc4ccc5c(c4)OCO5)CC3)cc2c1 (stereo not drawn)	-2%	28µM*	1%	-5%	-2%[38.3 µM]	6%
c1ccc(Nc2ccc3c4c(cccc24)CC3)cc1	1%	11µM*	?	?	4%	-1%
CN(C)CCCN(C(=O)c1ccc2c(c1)OCCO2)c1nc2cc3c(cc2s1)OCO3	10%	-2%	-7%	4%	0%	/
Cc1nnc(N/N=C/C(C)c2ccccc2)[nH]c1=O (stereo not drawn)	79µM*	/	-28%	-1%	3%	0%
Cc1[nH]nc2c1C(c1ccc(F)cc1)C1=C(CC(C)(C)CC1=O)N2 (stereo not drawn)	17%	25µM*	-12%	5%	3%	1%
CC1=NN(C(=O)c2ccc(Br)cc2)C(O)(C(F)(F)OC(F)(F)F)C1 (stereo not drawn)	14%	-5%	11µM*	18µM*	?	-1%
O=C(CSc1nccn1-c1cccc(Cl)c1)Nc1ccc2c(c1)OCO2	/	1%	/	/	21%	1%
COc1ccc(CNC(=O)CCn2c(=O)c3cccn3c3ccc(F)cc32)cc1OC	/	-2%	/	/	1%	6%
O=C(COc1ccccc1C(=O)Nc1ccccc1)NCCCCc1ccccc1	/	-12%	/	/	2%	/
N#Cc1c(NC(=S)NC(=O)c2ccccc2)sc2c1CCC2	22µM*	-26%	-42%[10 µM]	-83%	1%	1%
Cc1ccc(-c2nc(NC(=O)CSc3ncnc4sc5c(c34)CCC(C)C5)ns2)cc1 (stereo not drawn)	/	-1%	/	/	0%	-1%
O=C(NCc1cccc(OC(F)(F)F)c1)c1cccc2c1C(=O)c1ccc(-c3ccc(F)cc3OCc3ccccc3)cc1S2(=O)=O	/	1%	/	/	1%	/
Cc1noc(NS(=O)(=O)c2cccc3c(N(C)C)cccc23)c1C	50µM*	/	16%	-4%	/	2%
CC(C)NC[C@H](O)c1cc(O)cc(O)c1	4%	/	-12%[16.9 µM]	-4%[17 µM]	/	4%[16.9 µM]
Cc1[nH]nc(-c2ccc(OCc3cnn(-c4ccccc4)c3)cc2O)c1Oc1ccc(F)cc1	21%	-17%	7.1µM*	10µM*	3%	14%
CCn1c(-c2cccnc2)n[nH]c1=S	89µM*	-2%	?	-10%	?	0%
Cc1ccc(C2CC2c2n[nH]c(=S)n2-c2ccc(Cl)cc2)cc1 (stereo not drawn)	20%	0%	2.8µM*	10µM*	4%[38.3 µM]	0%
COc1ccc(/C=C2\C(=O)ON=C2c2cccc([N+](=O)[O-])c2)cc1	56µM*	/	5%	4%	/	1%
CCOC(=O)c1c(C)nc2c(c1-c1cc(OC)ccc1OC)C(=O)c1ccccc1-2	-20%	2%	9%	3%[0.365 µM]	/	-3%
CC1=NNC(=O)/C1=C\c1cn(-c2ccccc2)nc1-c1ccc(Cl)cc1	7%	-3%	5µM*	3.2µM*	-2%	0%
COc1cccc(CNc2nc3ccccc3c3nc(-c4cccc(C)c4)nn23)c1	/	-20%	/	/	1%	0%
O=C1c2c([N+](=O)[O-])cc([N+](=O)[O-])cc2S(=O)N1Cc1ccccc1 (stereo not drawn)	50µM*	/	-17%	-18%	6%	1%
COC(=O)c1ccc(C(NC(=O)OCc2ccccc2)/C(F)=C/[C@@H](C)C(=O)Nc2ccc(OC)cc2)cc1 (stereo partly drawn)	19%	/	20µM*	?	/	0%
O=C(Nc1ccc(CN2CCOCC2)cc1)c1cc2ccccc2o1	-5%	0%	11µM*	?	0%[38.3 µM]	1%
COc1ccc(/C=C2\CCCc3c2nc2ccccc2c3C(=O)O)cc1OC	35µM*	/	6%	6%	/	5%
SMILES	Sfp inh	ClpP mod	RORgamma inh	VP16 counter	PINK1 modulator	Epigenetic reg
C=CCn1c(SCC(=O)NC(=O)NCCC)nnc1C1CCCCC1	7%	3.2µM*	34%	-6%	0%	1%
COc1ccc(N2C(=O)[C@@H]3[C@H](C2=O)[C@H]2C=CC=NN2[C@@H]3C(=O)Nc2ccc(Cl)cc2)cc1	35µM*	2%	14µM*	?	-1%	?
CCC(C)N1C(=O)/C(=C/c2c(NCCCOC(C)C)nc3c(C)cccn3c2=O)SC1=S (stereo not drawn)	11%	-6%	-35%	-4%	11%	3.2µM*
CCN1CCN(C(=O)c2ccc3c(c2)N(Cc2ccc(F)cc2)C(=O)c2ccccc2S3(=O)=O)CC1	/	-6%	/	/	0%	1%
Cc1c(Br)cnc2ccccc12	/	-2%	/	/	/	/
CSc1nnc(-c2cc(-c3ccc(C)cc3)nc3ccccc23)o1	-19%	35µM*	-5%	5%	5%	0%
COc1cc(COc2ccc3c(C)c(Cc4ccccc4)c(=O)oc3c2C)cc(OC)c1OC	1%	16µM*	17%	-4%	0%	0%
Cc1nnc(N2C(=O)C(O)=C(C(=O)c3ccco3)C2c2cccc3ccccc23)s1 (stereo not drawn)	?	/	-6%	3%	0%	1%
CN(C)c1ccc(/C=C2\C=Cc3ccccc32)c(F)c1	/	1%	/	/	15%	/
CCc1ccc(S(=O)(=O)/N=C2/C=C(Sc3ncn[nH]3)C(=O)c3ccccc32)cc1	3.5µM*	11%	13µM*	6.3µM*	4%	5%
CCS(=O)(=O)Nc1cc(C(=O)N2CCC[C@H]2CO)c2c(c1)nc(-c1ccccc1)n2C	/	/	/	/	1%	/
CNC(=O)CSc1nnc(NC(=O)Nc2ccccc2)s1	/	0%	/	/	0%	?
COc1ccccc1C1=Nn2c(nc3sc(C(=O)Nc4ccccc4Cl)c(C)c3c2=O)SC1	/	-7%	/	/	0%	-2%
CC(=O)NNc1nc2ccccc2s1	10%	0%	-20%	11%	8%[38.3 µM]	-1%
CC(C)CN1C(=O)/C(=C(/C#N)C(=O)NC2CCCCC2)c2ccccc21	7.1µM*	/	?	?	5%	11%
CCOC(=O)CNC(=O)Nc1ccccc1C(=O)OC	15%	28µM*	1%	-5%	0%	-3%
Cc1cccc(C(=O)Nc2cc3c(cc2N2CCCCC2)n(C)c(=O)n3C)c1	/	-4%	/	/	1%	-5%
CC1CCc2c(sc(NC(=O)Cn3nc(C(F)(F)F)c4c3CCCCC4)c2C#N)C1 (stereo not drawn)	50µM*	-16%	7%	-6%	/	5%
CC1CCN(S(=O)(=O)c2cc(C(=O)NCc3ccc(N(C)C)cc3)n(C)c2)CC1	/	-1%	/	/	0%	-1%
